# ± gives the standard deviation of the averaged measurements. The full ranking holds about 33,000 sequences; the median of “E-score (rank enrichment, -0.5 to 0.5)” is about -0.0075, and the highest 2% start at about 0.23. Many of the other results were omitted from the sample, so the highest values are more common in it than they were.
# Test system: WT Max(13-93) synthetic (M65Nle)
# Assay: PBM 8-mer E-score (E-score (rank enrichment, -0.5 to 0.5)); higher = stronger preferential binding
# Experimental: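 Protein binding microarray (universal PBM chip covering all 10-mers in fixed probe flanks) with chemically synthesized human Max(13-93) bHLH-LZ analogs (not full-length Max) bearing noncanonical residues (hArg, Tha, Aib, Nle at 65) and aromatic Cys staples. Read-out per 8-mer (and its reverse complement): E-score (rank-based enrichment, -0.5 to 0.5) and Z-score of median probe intensity.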
row,Sequence,PBM 8-mer E-score
1,AGGTGCAT,0.139 ± 0.0098
2,GTCATAAC,0.0805 ± 0.074
3,CCCCTATC,-0.00604 ± 0.055
4,CCAATGTA,-0.0337 ± 0.034
5,TCCCGGGA,-0.251 ± 0.0053
6,ATAGTCAG,0.0518 ± 0.079
7,GATCTCGA,-0.159 ± 0.022
8,GTCGAAAC,0.079 ± 0.031
9,AGGACGGG,-0.111 ± 0.0023
10,CACGCTCG,0.266 ± 0.035
11,CCAGCATA,0.0104 ± 0.015
12,AGCACATA,0.0511 ± 0.0046
13,ACCGTGTC,-0.0348 ± 0.1
14,AAAATACA,0.0792 ± 0.0013
15,AGGGCCGA,0.0332 ± 0.068
16,CTAAGTTA,-0.011 ± 0.089
17,ATTTTCAC,-0.017 ± 0.0034
18,CCGTGGAG,-0.163 ± 0.06
19,AGGTGTTG,-0.0777 ± 0.036
20,CCCACGGC,-0.024 ± 0.17
21,ATGTCATA,0.1682 ± 0.0013
22,CATATGCG,0.252 ± 0.015
23,ATATGACA,0.263 ± 0.014
24,ATCAACAT,0.24 ± 0.013
25,ACGTGCAG,0.325 ± 0.063
26,CACTCCAA,-0.103 ± 0.025

row,Sequence,PBM 8-mer E-score
1,GCATCAAA,0.0826 ± 0.0033
2,ATCCACAT,0.287 ± 0.022
3,TCTCGGAA,-0.232 ± 0.095
4,ATTATATG,0.176 ± 0.035
5,ACCATTAA,0.284 ± 0.11
6,CAGGATTC,-0.0901 ± 0.04
7,ATGGTGCG,-0.0696 ± 0.06
8,CAACGTGA,0.259 ± 0.05
9,CCGCCGCG,-0.0114 ± 0.016
10,ACATGTAT,0.341 ± 0.019
11,ACGTAAAT,0.0493 ± 0.0072
12,CATCTTCG,-0.0197 ± 0.078
13,GTGATTTA,0.27 ± 0.0069
14,ACCATTCC,0.00607 ± 0.099
15,ATAGAAAA,0.134 ± 0.016
16,CGTGTAAC,0.276 ± 0.013
17,GAACCTAA,-0.143 ± 0.099
18,ACACACGA,0.252 ± 0.021
19,TGATCGAA,0.0153 ± 0.063
20,TGTGCACA,0.132 ± 0.071
21,AGGTGGTG,0.109 ± 0.09
22,CAAGCTCA,-0.35 ± 0.017
23,CATTCGCG,0.0727 ± 0.022
24,CAATCACC,0.0883 ± 0.0053
25,CTATAATA,0.125 ± 0.03
26,AATAGGCA,0.118 ± 0.0074

row,Sequence,PBM 8-mer E-score
1,GAGCTGGA,-0.13 ± 0.0049
2,ATATTACG,0.241 ± 0.0048
3,GAGTCCCA,-0.0366 ± 0.0061
4,AACAACAC,0.248 ± 0.025
5,ACAGGTTA,0.0367 ± 0.075
6,ACATGTAG,0.329 ± 0.031
7,CCCCCGTC,-0.0979 ± 0.09
8,CCGACGCC,-0.139 ± 0.013
9,ACATTTTA,0.297 ± 0.048
10,CCATCCAC,0.155 ± 0.16
11,ACATGTAC,0.29 ± 0.009
12,CGTGCACG,0.293 ± 0.049
13,ACCTGTCT,0.0145 ± 0.064
14,AAAGACAC,0.279 ± 0.032
15,GTATAATA,0.194 ± 0.011
16,ACGTGATC,0.365 ± 0.03
17,TGAGATCA,-0.0342 ± 0.1
18,ATATAAAG,0.138 ± 0.006
19,ATCATGAG,0.058 ± 0.031
20,CGCGAGAA,-0.0592 ± 0.072
21,CCACATCG,-0.114 ± 0.056
22,CACTATAA,-0.0318 ± 0.027
23,CTGGACAA,-0.0424 ± 0.18
24,AAGACACC,-0.137 ± 0.085
25,TATGCTGA,-0.0828 ± 0.1
26,CCCTCCCC,0.171 ± 0.15

row,Sequence,PBM 8-mer E-score
1,CGCGGGGA,-0.172 ± 0.12
2,CTGTGTAA,-0.00451 ± 0.0057
3,GACGTGCC,-0.0759 ± 0.054
4,ATAACATG,0.231 ± 0.01
5,AAAACAAT,0.259 ± 0.0082
6,AGAATAAA,0.262 ± 0.034
7,CATAATTC,-0.0543 ± 0.0058
8,ACGTGGGC,0.33 ± 0.012
9,AAATCGAT,-0.116 ± 0.11
10,GGACATTA,0.0724 ± 0.14
11,AACGTGCT,0.181 ± 0.038
12,AATGCAGG,0.087 ± 0.07
13,ACGTCCCC,0.0319 ± 0.084
14,ATGCAACA,0.229 ± 0.099
15,ACGAAGTG,0.00194 ± 0.018
16,GACCCTGA,-0.121 ± 0.035
17,GACAACCC,0.0334 ± 0.15
18,GTTGATTA,0.2352 ± 0.0022
19,ACAATGAC,0.0383 ± 0.055
20,CGACGCAA,-0.157 ± 0.015
21,CAGGACGG,-0.162 ± 0.092
22,ATATGTGG,0.292 ± 0.015
23,GTGACACA,0.0907 ± 0.1
24,AATGCTAG,-0.0447 ± 0.064
25,ATAAAATC,0.109 ± 0.055
26,CTCATTAA,0.204 ± 0.07

row,Sequence,PBM 8-mer E-score
1,ACACATCT,0.0507 ± 0.12
2,CGGGAAAC,-0.106 ± 0.079
3,CGGGTCAA,-0.125 ± 0.03
4,TTGGACAA,0.137 ± 0.038
5,AACGCGGC,-0.0617 ± 0.052
6,CAATAACG,0.0031 ± 0.057
7,ATATGTTA,0.284 ± 0.051
8,AAATTAAA,0.198 ± 0.044
9,GGCGTTTA,0.0435 ± 0.017
10,AAGTATAA,0.225 ± 0.069
11,ACAACGTC,-0.0474 ± 0.05
12,GGTTTAAA,0.233 ± 0.043
13,CGGCAGAC,-0.218 ± 0.039
14,GAATCACA,-0.023 ± 0.11
15,AATCCTCT,0.079 ± 0.071
16,AAACCCTG,0.124 ± 0.14
17,GAAGACAA,-0.00129 ± 0.039
18,CAGTGATG,0.0281 ± 0.13
19,AACGTGAG,0.132 ± 0.048
20,ACTAGGCA,-0.0155 ± 0.066
21,AAATGGGC,-0.1 ± 0.011
22,GGCGTGCA,0.0504 ± 0.037
23,GATATTAA,0.029 ± 0.025
24,TCGCATCA,0.046 ± 0.015
25,AGGACGGC,-0.0864 ± 0.17
26,CATAACAG,0.125 ± 0.021

row,Sequence,PBM 8-mer E-score
1,AACAAAAA,0.113 ± 0.021
2,GAACGTGA,-0.00116 ± 0.019
3,AATATAAA,0.26 ± 0.1
4,CTACATTC,0.0193 ± 0.054
5,ACATAAAG,0.197 ± 0.04
6,ATTAATAC,0.102 ± 0.0018
7,TAGGTAAA,-0.0909 ± 0.038
8,CGTGGCGA,0.015 ± 0.0011
9,CCTAAACG,-0.145 ± 0.043
10,AATAACTA,0.125 ± 0.0044
11,TCACATGA,0.229 ± 0.011
12,AACATACA,0.26 ± 0.062
13,CAAAATGC,0.0988 ± 0.086
14,ACAAATGA,0.104 ± 0.068
15,CGTAAGCC,0.0338 ± 0.0056
16,CGACCTTA,-0.135 ± 0.088
17,ATATGTTC,0.179 ± 0.0093
18,CTCAAACA,0.117 ± 0.014
19,GAAATACA,-0.0415 ± 0.044
20,GAACACTC,-0.0859 ± 0.0037
21,CGCACCCA,0.0267 ± 0.1
22,AACAAGTA,0.0942 ± 0.0044
23,GGGATGAA,-0.0123 ± 0.093
24,AGTTTGTA,0.074 ± 0.022
25,AGTAACAT,0.165 ± 0.019
26,ACACGACA,0.289 ± 0.1

row,Sequence,PBM 8-mer E-score
1,AACAATAA,0.213 ± 0.15
2,CTAGTGGC,-0.019 ± 0.044
3,ACGCATAG,0.0507 ± 0.032
4,ACAATGTC,0.108 ± 0.095
5,CTGTGTTA,0.0459 ± 0.023
6,AACGCATC,0.0593 ± 0.014
7,AAGTACAC,0.235 ± 0.075
8,CCAGTGGG,-0.122 ± 0.16
9,ACAAAAAA,0.251 ± 0.016
10,TGCCGGAA,-0.154 ± 0.028
11,GTACTAAA,0.0526 ± 0.051
12,CAACATAA,0.167 ± 0.0094
13,GACCCCGC,-0.0133 ± 0.0045
14,GAAACAAA,0.238 ± 0.025
15,ACCGTAAT,-0.00988 ± 0.068
16,CATTTTCA,0.063 ± 0.11
17,ATAAAGTG,0.188 ± 0.078
18,CTGTATTA,0.138 ± 0.0022
19,GCGTGTGA,0.201 ± 0.034
20,AGCTTCAA,0.106 ± 0.021
21,GGAAAAGA,0.0579 ± 0.031

# — the supplement of paper PMC12636033
